PubChem BioAssay (Tox21)
Inconclusive results are not listed. Activity calls are given as the source filed them. Unless noted, the call rests on the fitted dose curve; in most records, active means well fitted curve in the direction sought with a large enough effect in the repeat runs; inconclusive means weak or mixed curves; inactive means no such curve, though single readings can be large; an effect the other way counts as inactive or inconclusive.

Key:
[1] = target: Estrogen receptor beta (Homo sapiens) (UniProt Q92731); experiment: qHTS assay to identify small molecule agonists of the estrogen receptor beta (ER-beta) signaling pathway (AID 1259377; active means well fitted activation curve with a large enough effect in the signal ratio in the repeat runs, not every such curve was filed as active; the % refers to the signal ratio; further: potency means the concentration at half of the fitted maximal effect)
Summary of the method: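 A UAS-controlled beta-lactamase reporter in ER-beta-UAS-bla HEK293T cells reports receptor activation. Compounds act for 16 hr at 37C in 2% charcoal-stripped serum, and a FRET substrate is read by fluorescence after 2 hours.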

[2] = target: Estrogen receptor beta (Homo sapiens) (UniProt Q92731); experiment: qHTS assay to identify small molecule antagonists of the estrogen receptor beta (ER-beta) signaling pathway (AID 1259378; active means well fitted inhibition curve with a large enough effect in the signal ratio in the repeat runs, not every such curve was filed as active; the % refers to the signal ratio; further: potency means the concentration at half of the fitted maximal effect)
Summary of the method: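 ER-beta-UAS-bla HEK293T (GripTite) cells in 2% charcoal-stripped FBS medium were preincubated 6 hr at 37C, dosed with compound, then stimulated with 1 nM E2 (final) for 16 hr; beta-lactamase reporter read by B/G FRET fluorescence after 2 hr substrate loading.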

[3] = qHTS assay to identify small molecule agonists of the androgen receptor (AR) signaling pathway in the presence of an antagonist - cell viability counter screen (AID 1259379); further: nearly all actives have a fitted effect of over 25% in size; further: potency means the concentration at half of the fitted maximal effect;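 on activity change, negative = cytotoxicity: MDA-kb2 human breast cancer cells carrying an MMTV luciferase reporter; series mostly up to about 92 µM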
Summary of the method: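 MDA-kb2 viability measured by CellTiter-Fluor fluorescence in the same wells as the luciferase signal; nilutamide 3.0uM final; 15-point compound titration; 16 hr at 37C.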

[4] = qHTS assay to identify small molecule agonists of the estrogen receptor beta (ER-beta) signaling pathway - cell viability counter screen (AID 1259380); further: nearly all actives have a fitted effect of over 30% in size; further: potency means the concentration at half of the fitted maximal effect
Summary of the method: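 Measured: luminescence from CellTiter-Glo after 30 min at room temperature, added to wells already read for the LiveBLAzer FRET reporter (2 hr substrate); ER-beta-UAS-bla HEK293T cells had 16 hr compound treatment at 37C, 5% CO2.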

[5] = qHTS assay to identify small molecule antagonists of the estrogen receptor beta (ER-beta) signaling pathway - cell viability counter screen (AID 1259382); further: series mostly up to about 92 µM; nearly all actives have a fitted effect of over 55% in size
Summary of the method: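 Readout: luminescence, CellTiter-Glo, same wells as bla assay. System: ER-beta-UAS-bla GripTite HEK293T, 2% charcoal-stripped FBS. Exposure: compounds plus 1nM 17-beta-estradiol, 16 hr, 37C.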

[6] = target: Estrogen receptor (Homo sapiens) (UniProt P03372); experiment: qHTS assay to identify small molecule agonists of the estrogen receptor alpha (ER-alpha) signaling pathway in the presence of an antagonist (AID 1259383; calls by dose curve; further: nearly all actives have a fitted effect of over 15% in size; further: potency means the concentration at half of the fitted maximal effect; on activation: top concentration of the series differs between compounds)
Summary of the method: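 Quantitative HTS confirmation: compounds titrated at 15 concentrations onto estrogen-deprived VM7Luc4E2 cells carrying a four-ERE luciferase construct, with ICI-182,780 present at 10.0nM final. Signal is luminescence after 22hr exposure.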

[7] = qHTS assay to identify small molecule agonists or antagonists of the thyroid stimulating hormone receptor (TSHR) signaling pathway - wild type cell line counter screen (AID 1259384; calls by dose curve)
Summary of the method: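 Wild-type HEK293 cells were plated 18 h at 37 C/5% CO2, pin-dosed with compound plus Ro20-1724 medium, held 30 min at room temperature, then given cAMP-d2 and anti-cAMP-cryptate; fluorescence was read after 1 h. Fifteen concentrations, triplicate.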

[8] = target: Thyrotropin receptor (Homo sapiens) (UniProt P16473); experiment: qHTS assay to identify small molecule antagonists of the thyroid stimulating hormone receptor (TSHR) signaling pathway (AID 1259385; calls by dose curve; further: nearly all actives have a fitted effect of over 20% in size; further: potency means the concentration at half of the fitted maximal effect)
Summary of the method: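 TSHR-HEK293 cells were plated and held 18 h at 37C/5% CO2, then given compound plus Ro20-1724 and stimulated with TSH at 1.5 ng/mL final. After 30 min at room temperature, cAMP was detected with cAMP-d2/anti-cAMP-cryptate (1 h) by fluorescence.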

[9] = qHTS assay to identify small molecule agonists of the estrogen receptor alpha (ER-alpha) signaling pathway in the presence of an antagonist - cell viability counter screen (AID 1259386);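 further: cells exposed to compounds for 22 h at 37 °C before the viability read; nearly all actives have a fitted effect of over 30% in size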; further: potency means the concentration at half of the fitted maximal effect; on activity change, negative = cytotoxicity: series mostly up to about 92 µM
Summary of the method: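 The test measures whether compounds kill ER-alpha reporter cells (VM7Luc4E2) under antagonist co-treatment (ICI-182,780, 10.0nM). Fluorescence from CellTiter-Fluor is read after a 22hr exposure.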

[10] = target: Androgen receptor (Homo sapiens) (UniProt P10275); experiment: qHTS assay to identify small molecule agonists of the androgen receptor (AR) signaling pathway in the presence of an antagonist (AID 1259381; calls by dose curve; further: nearly all actives have a fitted effect of over 15% in size)
Summary of the method: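 Luminescent ONE-Glo read, 30min at room temperature, follows 16hr compound exposure (15 concentrations) of MDA-kb2 cells at 37C, 0% CO2, with nilutamide added at 3.0uM final.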
On the % scale 0 is the no-effect control and ±100 the full control effect.

Estrogen receptor beta (Homo sapiens), sequence (Q92731 whole entry, looked up): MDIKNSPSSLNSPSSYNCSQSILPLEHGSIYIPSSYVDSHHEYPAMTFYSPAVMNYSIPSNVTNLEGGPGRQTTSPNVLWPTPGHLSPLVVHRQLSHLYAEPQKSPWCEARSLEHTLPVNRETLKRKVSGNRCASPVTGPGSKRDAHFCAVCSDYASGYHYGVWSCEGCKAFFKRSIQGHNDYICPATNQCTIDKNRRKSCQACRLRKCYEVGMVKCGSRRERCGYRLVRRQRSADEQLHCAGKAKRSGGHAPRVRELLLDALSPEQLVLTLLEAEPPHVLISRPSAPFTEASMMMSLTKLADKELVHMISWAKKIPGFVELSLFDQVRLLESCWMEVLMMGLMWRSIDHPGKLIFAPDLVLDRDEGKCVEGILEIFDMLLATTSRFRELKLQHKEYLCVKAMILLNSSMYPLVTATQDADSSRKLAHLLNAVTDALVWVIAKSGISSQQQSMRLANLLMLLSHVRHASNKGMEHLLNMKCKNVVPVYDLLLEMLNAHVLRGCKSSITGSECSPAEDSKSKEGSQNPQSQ
Estrogen receptor (Homo sapiens), sequence (P03372 whole entry, looked up): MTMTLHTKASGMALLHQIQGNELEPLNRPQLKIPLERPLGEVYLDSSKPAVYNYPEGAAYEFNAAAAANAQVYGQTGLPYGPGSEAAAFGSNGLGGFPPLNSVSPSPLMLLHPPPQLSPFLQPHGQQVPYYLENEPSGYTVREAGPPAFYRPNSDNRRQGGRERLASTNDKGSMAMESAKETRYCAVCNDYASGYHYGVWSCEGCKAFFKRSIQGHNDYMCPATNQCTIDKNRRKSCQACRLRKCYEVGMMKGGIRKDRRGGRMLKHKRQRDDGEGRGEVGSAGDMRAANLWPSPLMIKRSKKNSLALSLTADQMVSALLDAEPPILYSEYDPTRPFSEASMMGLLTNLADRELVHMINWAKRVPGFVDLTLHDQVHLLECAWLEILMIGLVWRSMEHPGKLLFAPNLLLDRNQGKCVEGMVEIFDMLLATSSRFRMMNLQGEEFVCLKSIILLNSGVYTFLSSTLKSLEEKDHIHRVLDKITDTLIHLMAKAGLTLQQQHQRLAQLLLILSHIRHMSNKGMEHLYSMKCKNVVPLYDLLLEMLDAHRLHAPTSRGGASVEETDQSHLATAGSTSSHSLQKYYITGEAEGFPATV
Thyrotropin receptor (Homo sapiens), sequence (P16473 whole entry, looked up): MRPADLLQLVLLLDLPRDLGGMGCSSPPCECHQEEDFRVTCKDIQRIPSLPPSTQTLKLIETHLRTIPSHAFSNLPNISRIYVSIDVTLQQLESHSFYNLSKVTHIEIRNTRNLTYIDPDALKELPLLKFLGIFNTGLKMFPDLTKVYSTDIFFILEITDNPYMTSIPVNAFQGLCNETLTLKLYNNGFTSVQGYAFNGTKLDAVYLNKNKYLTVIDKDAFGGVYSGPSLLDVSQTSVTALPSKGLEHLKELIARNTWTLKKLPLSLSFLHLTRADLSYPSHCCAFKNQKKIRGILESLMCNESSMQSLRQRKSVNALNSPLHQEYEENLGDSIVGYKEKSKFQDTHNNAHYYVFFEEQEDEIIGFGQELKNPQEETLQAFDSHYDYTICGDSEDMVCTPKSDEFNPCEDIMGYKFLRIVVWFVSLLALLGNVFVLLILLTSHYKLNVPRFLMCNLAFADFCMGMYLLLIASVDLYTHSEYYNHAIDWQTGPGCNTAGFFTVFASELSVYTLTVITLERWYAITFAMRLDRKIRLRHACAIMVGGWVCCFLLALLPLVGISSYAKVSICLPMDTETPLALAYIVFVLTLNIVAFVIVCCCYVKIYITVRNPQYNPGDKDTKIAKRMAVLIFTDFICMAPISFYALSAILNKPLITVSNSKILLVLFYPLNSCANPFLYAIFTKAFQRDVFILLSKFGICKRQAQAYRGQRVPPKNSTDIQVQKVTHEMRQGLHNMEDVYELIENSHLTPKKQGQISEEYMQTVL
Androgen receptor (Homo sapiens), sequence (P10275 whole entry, looked up): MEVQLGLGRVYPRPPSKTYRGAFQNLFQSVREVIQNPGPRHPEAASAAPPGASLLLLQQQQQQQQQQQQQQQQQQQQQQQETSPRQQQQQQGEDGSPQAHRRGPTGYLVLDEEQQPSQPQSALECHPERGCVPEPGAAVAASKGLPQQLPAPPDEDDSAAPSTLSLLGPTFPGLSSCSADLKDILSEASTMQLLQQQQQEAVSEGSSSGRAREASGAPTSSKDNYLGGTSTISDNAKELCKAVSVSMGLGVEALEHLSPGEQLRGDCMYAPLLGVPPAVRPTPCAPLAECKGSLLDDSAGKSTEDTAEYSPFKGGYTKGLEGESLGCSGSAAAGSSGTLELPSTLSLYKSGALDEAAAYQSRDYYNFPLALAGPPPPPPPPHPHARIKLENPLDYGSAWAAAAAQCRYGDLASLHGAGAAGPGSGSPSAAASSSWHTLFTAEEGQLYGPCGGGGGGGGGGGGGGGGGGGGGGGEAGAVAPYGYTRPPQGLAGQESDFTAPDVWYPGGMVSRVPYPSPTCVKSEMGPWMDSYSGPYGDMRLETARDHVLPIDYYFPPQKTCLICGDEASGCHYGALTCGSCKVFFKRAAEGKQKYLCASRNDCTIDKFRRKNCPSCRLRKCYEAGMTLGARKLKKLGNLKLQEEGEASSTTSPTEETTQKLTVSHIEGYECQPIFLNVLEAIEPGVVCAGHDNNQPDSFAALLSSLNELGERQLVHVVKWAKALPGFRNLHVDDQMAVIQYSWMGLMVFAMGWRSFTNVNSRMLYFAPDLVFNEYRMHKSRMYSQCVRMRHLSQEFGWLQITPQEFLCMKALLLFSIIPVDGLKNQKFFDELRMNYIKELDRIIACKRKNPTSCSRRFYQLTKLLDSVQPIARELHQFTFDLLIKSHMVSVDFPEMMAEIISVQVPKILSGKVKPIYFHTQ

Cc1[nH]c(C)c(Cl)c(=O)c1Cl
inactive: activation [1] 0.451% [at 19 µM] | activity, negative = inhibition [2] 9.97% [at 19 µM] | activity change, negative = cytotoxicity [3] 0.0878% [at 19 µM] | activity change, negative = cytotoxicity [4] 2.64% [at 19 µM] | activity change, negative = cytotoxicity [5] 0.273% [at 19 µM] | Potency [6] | cAMP activity change [7] 6.03% [at 18.9 µM, active compounds read high] | activity change, negative = inhibition [8] 4.84% [at 19 µM] | activity change, negative = cytotoxicity [9] -1.35% [at 19 µM]

OCCNCc1ccccc1
inactive: Potency [1] | Potency [2] | Potency [3] | Potency [4] | Potency [10] | Potency [5] | Potency [6] | Potency [9]

O=C1CCCCCCCCCCCC(=O)OCCO1
inactive: Potency [1] | Potency [2] | Potency [3] | Potency [4] | Potency [10] | Potency [5] | Potency [6] | Potency [7] | Potency [9]

CCCCCCCCCOS(=O)(=O)O
inactive: Potency [1] | Potency [2] | Potency [3] | Potency [4] | Potency [5] | Potency [6] | Potency [7] | Potency [8] | Potency [9]

COc1ccc(C(=O)N2CCN(CC(=O)N3CCOCC3)CC2)cc1
inactive: Potency [1] | Potency [2] | Potency [3] | Potency [4] | Potency [5] | Potency [6] | Potency [7] | Potency [8] | Potency [9]

CCCCCCCCCCCCCCCCOS(=O)(=O)O
active: Potency [4] 33.5 µM
inactive: Potency [1] | Potency [2] | Potency [3] | Potency [10] | Potency [6] | Potency [7] | Potency [9]

CCOC(=O)Cc1cccc2ccccc12
inactive: Potency [1] | Potency [2] | Potency [3] | Potency [4] | Potency [5] | Potency [6] | Potency [7] | Potency [8] | Potency [9]

O=[N+]([O-])c1ccc(NCCO)c(OCCO)c1
inactive: Potency [1] | Potency [2] | Potency [4] | Potency [10] | Potency [5] | Potency [7] | Potency [8]
active: Potency [3] 54.5 µM | Potency [9] 27.3 µM

CCN(CC)CCOC(=O)C(c1ccccc1)C1CCCCC1 (centres undefined)
active: Potency [8] 26.6 µM
inactive: Potency [1] | Potency [2] | Potency [3] | Potency [4] | Potency [5] | Potency [6] | Potency [7]

COc1ccc(C(=O)c2ccc(OC)cc2O)c(O)c1
active: Potency [1] 48.9 µM | Potency [6] 8.7 µM
inactive: Potency [2] | Potency [3] | Potency [4] | Potency [10] | Potency [5] | Potency [7] | Potency [8] | Potency [9]

Cc1cc(C(=O)O)ccc1[N+](=O)[O-]
inactive: Potency [1] | Potency [2] | Potency [3] | Potency [4] | Potency [5] | Potency [6] | Potency [7] | Potency [8] | Potency [9]

CCCCCCCN
inactive: Potency [1] | Potency [2] | Potency [3] | Potency [4] | Potency [5] | Potency [6] | Potency [7] | Potency [8] | Potency [9]

Nc1ccc([N+](=O)[O-])c(C(F)(F)F)c1
inactive: Potency [1] | Potency [2] | Potency [3] | Potency [4] | Potency [5] | Potency [6] | Potency [7] | Potency [8]

CCOC(=O)C(=O)CCc1ccccc1
inactive: Potency [1] | Potency [2] | Potency [3] | Potency [4] | Potency [10] | Potency [5] | Potency [6] | Potency [9]

Cc1cc(N)c2cc(NC(=O)Nc3ccc4nc(C)cc(N)c4c3)ccc2n1
inactive: Potency [1] | Potency [2] | Potency [3] | Potency [4] | Potency [10] | Potency [5] | Potency [9]

NCCCN1CCOCC1
inactive: Potency [1] | Potency [2] | Potency [3] | Potency [4] | Potency [10] | Potency [5] | Potency [6] | Potency [7] | Potency [9]

c1ccc(CNCCNCc2ccccc2)cc1
inactive: Potency [1] | Potency [3] | Potency [4] | Potency [5] | Potency [6] | Potency [7] | Potency [8] | Potency [9]
active: Potency [2] 10.6 µM

COc1ccnc(CS(=O)c2nc3ccc(OC(F)F)cc3[nH]2)c1OC (centres undefined)
inactive: Potency [1] | Potency [2] | Potency [3] | Potency [4] | Potency [5] | Potency [6] | Potency [7] | Potency [8] | Potency [9]

O=S(=O)(Oc1ccc(Cl)cc1)c1ccccc1
inactive: Potency [1] | Potency [2] | Potency [3] | Potency [4] | Potency [5] | Potency [6] | Potency [7] | Potency [8] | Potency [9]

CN1CCN(C(c2ccccc2)c2ccccc2)CC1
inactive: Potency [1] | Potency [2] | Potency [3] | Potency [4] | Potency [10] | Potency [5] | Potency [6] | Potency [7] | Potency [9]

O=C(O)CNCC(=O)O
inactive: activation [1] 0.711% [at 8.39 µM] | activity, negative = inhibition [2] 5.13% [at 8.39 µM] | activity change, negative = cytotoxicity [3] -0.627% [at 8.39 µM] | activity change, negative = cytotoxicity [4] 12.4% [at 8.39 µM] | activation [10] 3.52% [at 8.39 µM] | activity change, negative = cytotoxicity [5] -2.7% [at 8.39 µM] | activation [6] -1.55% [at 8.39 µM] | cAMP activity change [7] 0.505% [at 8.39 µM, active compounds read high] | activity change, negative = inhibition [8] -1.17% [at 8.39 µM] | activity change, negative = cytotoxicity [9] -4.75% [at 8.39 µM]
